Source: PubChem BioAssay
A selection: hits, their analogues and other compounds. The true share with any hit is near 1%.
TcdB inh – inhibitors of Clostridioides difficile toxin B glycohydrolase. P18177. TcdB glycohydrolase enzymatic assay, plate reader. inhibition, % at 9.99 µM. 350,000 compounds, 0.24% hits; in the data active means inhibition above about 10%
BioA inh – inhibitors of Mycobacterium tuberculosis BioA enzyme; AID 602481; purified M. tuberculosis BioA enzyme, plate reader; 360,000 compounds, 0.096% hits; inhibition, % at 9.99 µM; in the data active means inhibition above about 40%
MazF activator – MazEF (E. coli) toxin RNase activation. P0AE70. FAM/BHQ RNA-DNA oligo cleavage fluorescence, 5 h. activation, % at 20 µM. 350,000 compounds, 0.32% hits. AID 504720; in the data active means activation above about 50%
Target sequence (P0AE70 whole entry, looked up): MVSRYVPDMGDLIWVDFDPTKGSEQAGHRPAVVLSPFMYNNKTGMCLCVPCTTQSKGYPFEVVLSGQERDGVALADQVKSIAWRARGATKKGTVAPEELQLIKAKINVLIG
FadD28 FP inh – inhibitors of Mycobacterium tuberculosis FadD28 bisubstrate binding | FadD28 bisubstrate probe binding, fluorescence polarization | inhibition, % at 12.5 µM | 360,000 compounds, 0.22% hits | AID 588549; in the data active means inhibition above about 8.5%, passing the limit was not always enough
Yp Topo-I inh – blocks Yersinia pestis topoisomerase I activity | 360,000 compounds, 0.064% hits | Y. pestis Topo-I cleavage product accumulation, plate reader | activity, % at 10 µM; in the data active means activity above about 50%, passing the limit was not always enough
DUSP3 inh – blocks human VHR1 dual specificity phosphatase. P51452. recombinant VHR phosphatase, pNPP absorbance. inhibition, % at 13.3 µM. 290,000 compounds, 0.52% hits; in the data active means inhibition above about 50%
Target sequence (P51452 whole entry, looked up): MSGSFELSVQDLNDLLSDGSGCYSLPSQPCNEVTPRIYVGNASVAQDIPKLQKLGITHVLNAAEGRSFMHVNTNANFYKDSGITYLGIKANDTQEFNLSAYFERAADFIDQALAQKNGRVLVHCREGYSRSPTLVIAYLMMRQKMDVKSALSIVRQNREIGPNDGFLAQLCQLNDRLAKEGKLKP
* marks the source's active call; other numbers are inactive results; nt = no result shown.

SMILES	TcdB inh	BioA inh	MazF activator	FadD28 FP inh	Yp Topo-I inh	DUSP3 inh
CCNC(=O)[C@H]1[C@H](CO)[C@H]2Cn3c(ccc(-c4ccc(OC)cc4)c3=O)[C@@H]1N2CC	0	-1	nt	nt	nt	nt
Clc1ccc(CCNc2nc3ccccc3n3nnnc23)cc1	2	1	-16	-1	9	50*
C[C@@H]1CN([C@@H](C)CO)C(=O)c2cccc(NC(=O)c3cnccn3)c2O[C@H]1CN(C)C(=O)Nc1ccc(F)cc1	0	0	nt	nt	nt	nt
Cc1ccc2nc(Nc3nc(CSc4nnc(C)s4)cc(=O)[nH]3)nc(C)c2c1	2	nt	-17	-2	58*	15
Cn1cnc(S(=O)(=O)N[C@@H]2C=C[C@H](CC(=O)NCC3CCCCC3)O[C@@H]2CO)c1	1	-3	nt	nt	nt	nt
CCC(=NC(C)c1ccccc1)c1c(O)[nH]c(=O)[nH]c1=O (stereo not given)	1	0	-10	-2	5	14
O=C(O)c1cc(-c2ccc(/C=C3\NC(=O)N(c4ccc(Cl)cc4)C3=O)o2)ccc1Cl	-1	nt	-3	10*	5	22
COc1cc(-c2nc3ccccn3c2N)ccc1O	1	0	9	1	2	-4
O=C(CCCN1C(=O)/C(=C/c2ccco2)SC1=S)Nc1ccccc1C(=O)O	0	nt	-3	45*	-11	2
N#CC(C(=O)NCCc1ccccc1)c1nc2ccccc2nc1N1CCCCC1 (stereo not given)	nt	-1	150*	0	-6	11
CC(=O)Nc1cccc(C(=O)/C=C/c2ccc(/C=C/C(=O)c3cccc(NC(C)=O)c3)cc2)c1	1	nt	nt	nt	nt	28
O=C(CN1CCOCC1)NCC[C@@H]1CC[C@H](NC(=O)c2ccc3c(c2)OCO3)[C@@H](CO)O1	0	-1	nt	nt	nt	nt
Cc1ccc2c(c1Cl)NC(C(=O)O)C1CC(Sc3ccccc3[N+](=O)[O-])C(Cl)C21 (stereo not given)	nt	nt	-9	-11	-9	5
CCNC(=O)C[C@H]1CC[C@@H]2[C@H](COC[C@H](O)CN2Cc2ccc(Cl)c(Cl)c2)O1	-1	-3	nt	nt	nt	nt
C[C@@H]1CN([C@@H](C)CO)C(=O)c2cccc(NC(=O)CCCCCC(=O)Nc3ccccc3N)c2O[C@H]1CN(C)S(=O)(=O)c1cn(C)cn1	2	nt	nt	nt	nt	nt
O=[N+]([O-])c1cccc(-c2csc(Nc3ccccc3)n2)c1	2	2	-2	-1	-5	25
COCC(=O)N1CC2(CCN(Cc3ccccc3)CC2)c2c(n(C)c3cc(OC)ccc23)[C@H]1CO	-1	nt	nt	nt	nt	nt
Cc1ccc(CSCCNC(=O)c2ccc(C)cc2)cc1	0	nt	-11	2	-8	11
Cc1noc(C)c1NC(=O)Nc1ccc2c(c1)C(=O)N([C@@H](C)CO)C[C@@H](C)[C@@H](CN(C)Cc1ccc(Cl)c(Cl)c1)OCCCC[C@@H](C)O2	-1	-2	nt	nt	nt	nt
C[C@@H]1CN([C@H](C)CO)C(=O)c2cc(NS(=O)(=O)c3ccc(Cl)cc3)ccc2O[C@@H](C)CCCCO[C@H]1CN(C)S(=O)(=O)c1ccc(F)cc1	0	-3	nt	nt	nt	nt
CCc1cccc2c(C(=O)CN3C(=O)NC4(CCCCCC4)C3=O)c[nH]c12	1	-1	4	53*	-17	nt
COc1cc(NS(=O)(=O)c2ccc(Nc3nc(-c4cccc([N+](=O)[O-])c4)cs3)cc2)nc(OC)n1	3	2	0	17*	-8	0
Cc1ccc(C)c(OCC(=O)Nc2cc(C(=O)O)cc(C(=O)O)c2)c1	-1	nt	0	-2	-9	53*
Cc1ccc(NC(=S)NC(=O)CC2CC(C)(C)OC2=O)cc1 (stereo not given)	-1	-2	12	-2	2	58*
C[C@H](CO)N1C[C@H](C)[C@@H](CN(C)C(=O)c2ccc(F)cc2)Oc2cc(C3=CCCCC3)ccc2S1(=O)=O	0	1	nt	nt	nt	nt
SMILES	TcdB inh	BioA inh	MazF activator	FadD28 FP inh	Yp Topo-I inh	DUSP3 inh
CCOc1cc(NC(=S)NCC(C)C)c(OCC)cc1NC(=O)c1ccco1	nt	nt	7	-1	-8	51*
O=C(NC(=S)NCc1nc2ccccc2[nH]1)c1ccccc1F	3	nt	4	8.9*	-9	10
O=C(c1ccccn1)N1CC2(C1)[C@H](c1ccccc1)[C@@H](CO)N2Cc1cccnc1	0	nt	nt	nt	nt	nt
C[C@@H]1CN([C@H](C)CO)C(=O)c2cc(C#CCN(C)C)cnc2O[C@H]1CN(C)C(=O)c1cccc(F)c1	1	-2	nt	nt	nt	nt
O=C1/C(=C/c2ccc([N+](=O)[O-])cc2)Oc2cc(O)ccc21	2	nt	10	1	-9	57*
O=C(CN1C(=O)CCC1=O)NNc1ccc2ccccc2c1	82*	0	2	-5	3	20
CCC(=O)Nc1ccc2c(c1)Cc1cc([N+](=O)[O-])ccc1-2	0	-3	58*	-1	-6	nt
